Screening results from PubChem.
Rows were chosen to be rich in hits. Some 2.8% of all compounds tested hit in one or more screens of this group.
BRCA1 expr up: qHTS Assay to Identify Small Molecule Activators of BRCA1 Expression | MCF7-BRCA1-FFLuc reporter, luminescence, 48 h; response scale: scaled: vehicle 0%, 10 µM genistein 100% | Potency, µM (titrated, usually from 46.1 µM), for the others: top-dose activation, usual class: activators | 380,000 compounds, 1.1% hits | AID 624202, 2012; also: nearly all actives have a fitted effect of over 80% in size
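Activators of BRCA1 expression were detected as increased firefly luciferase luminescence in engineered MCF7 cells after 48 h compound incubation. Signals were scaled to genistein 10 microM as full activation.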
Mito fusion yeast: qHTS Assay for Small Molecule Inhibitors of Mitochondrial Division or Activators of Mitochondrial Fusion | Potency, µM (top dose mostly 46.1 µM), without a hit: at the top dose growth rescue (activation), usual class: activators | S. cerevisiae fusion-defective mutant growth rescue, CellTiterGlo 48 h | 320,000 compounds, 0.23% hits; also: % of control where 0% means no effect; nearly all actives have a fitted effect of over 45% in size
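S. cerevisiae fusion-defective temperature-sensitive mutants (e.g. fzo1-1, mgm1-5) grown 48 h at 37C in YPEG (ethanol/glycerol non-fermentable) medium with 23 nl compound per well; growth rescue read as CellTiterGlo luminescence.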
GLP-1R agonist: qHTS of GLP-1 Receptor Agonists; HEK293 GLP-1R CRE-luciferase, luminescence, 4-6 h; cells express a hypersensitive GLP-1R form; 380,000 compounds, 0.007% hits; Potency, µM (doses to about 45.6 µM), inactives show at the top dose activation, most hits filed as activators; Glucagon-like peptide 1 receptor (Homo sapiens), P43220; also: % of control where 0% means no effect
Target sequence (P43220 whole entry, looked up): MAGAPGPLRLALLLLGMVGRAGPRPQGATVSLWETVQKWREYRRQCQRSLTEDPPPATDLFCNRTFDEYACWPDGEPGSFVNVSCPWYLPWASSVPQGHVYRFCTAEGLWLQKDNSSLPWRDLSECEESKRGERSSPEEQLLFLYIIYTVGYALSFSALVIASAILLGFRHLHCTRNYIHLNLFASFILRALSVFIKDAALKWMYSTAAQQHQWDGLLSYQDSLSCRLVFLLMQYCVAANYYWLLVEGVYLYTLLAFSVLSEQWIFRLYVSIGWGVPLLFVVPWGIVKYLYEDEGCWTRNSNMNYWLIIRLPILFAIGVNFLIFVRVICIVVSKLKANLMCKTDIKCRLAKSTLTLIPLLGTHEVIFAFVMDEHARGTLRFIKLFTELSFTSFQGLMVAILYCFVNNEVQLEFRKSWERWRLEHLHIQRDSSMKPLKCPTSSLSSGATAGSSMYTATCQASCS
HEK293 tox: qHTS of GLP-1 Receptor Inverse Agonists: Cytotox Screen; AID 624418, 2012; Potency, µM (titrated, usually from 38.3 µM), without a hit: at the top dose activity change, negative = inhibition, usual class: inhibitors; HEK293 cAMP-luciferase reporter cells, luminescence, 24 h; 410,000 compounds, 0.13% hits;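 also: loss of luciferase light is scored as toxicity; % is scaled to controls: 0 for no effect and ±100 for the full control effect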
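Seeding density was 200 cells/uL; after overnight-length (12 h) culture, 23 nL compounds went on for 24 h at 37 °C. Readout used a luciferase detection reagent, luminescence taken after 12 min at room temperature.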
GLP1R inv ag: qHTS of GLP-1 Receptor Inverse Agonists (Inhibition Mode); Glucagon-like peptide 1 receptor (Homo sapiens), P43220; HEK293 GLP-1R CRE-luciferase, luminescence, 24 h; GLP-1R form is constitutively active; Potency, µM (doses to about 38.3 µM), inactives show at the highest dose activity change, negative = inhibition, usual class: inhibitors; 410,000 compounds, 1.6% hits; also: % is scaled to controls: 0 for no effect and ±100 for the full control effect; nearly all actives have a fitted effect of over 55% in size
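Assay principle: reduced luminescence from a cAMP-responsive reporter in HEK293 cells co-expressing a constitutively active GLP-1R. Conditions: 24 hr compound incubation, 37 deg C, 5% CO2.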
* hit, by the source's call; ? = inconclusive; nt = no result given; ! = a repeat was not active; [ ] = dose if it differs, or a comment. Calls follow the shape of the dose curve; as a rule, active = well fitted curve in the direction sought with a large enough effect; inconclusive = small, poorly fitted or top-dose-only effect, or another doubt; inactive = no such curve, though single readings can be large; an effect the other way counts as inactive or inconclusive. Potency is read from the fitted curve at half-maximal effect.

SMILES	BRCA1 expr up	Mito fusion yeast	GLP-1R agonist	HEK293 tox	GLP1R inv ag
Cc1cc(N2CCN(c3ccc([N+](=O)[O-])c4cccnc34)CC2)c2ccccc2n1	-20%	-7%	0%	4%	-3%
CC(=O)c1cnc(Nc2ccc(C)cc2)s1	61%	4%	9%	-4%	76%
Cc1ccc(SCn2nnc3ccccc3c2=O)c(C)c1	13µM*	-1%	16%	-2%	?
CCn1c(=S)sc2c(=O)n(CC(=O)Nc3cccc(Cl)c3)c(C)nc21	-27%	-29%	-1%	?	7.9µM*
CCC1CCc2sc(C(=O)NCC(c3ccccc3OC)N3CCCC3)cc2C1 (centres undefined)	-25%	10%	19%	?	5µM*
CC1(C)CC(NS(=O)(=O)c2ccc3ccccc3c2)CC(C)(C)N1	-9%	1%	4%	20%	11µM*
O=C(Nc1ccc(Nc2ccccc2)cc1)c1cc([N+](=O)[O-])ccc1Cl	-50%	-5%	-2%	-17%	3.2µM*
NC(Cc1ccc(C(F)(F)F)cc1)c1csc(NC(=O)Nc2ccccc2Oc2ccccc2)n1 (centres undefined)	-27%	nt	-20%	11µM*	?
CC(C)NS(=O)(=O)c1ccc(OCC(=O)Nc2cccc3ccccc23)cc1	-11%	0%	6%	8%	1%
CCOC(=O)CN1C(=O)CSc2ccc(S(=O)(=O)N3CCCC3)cc21	-7%	-7%	12%	12%	19%
CCN(CC)C(=O)c1oc2ccc(S(=O)(=O)N3CCCCCC3)cc2c1C	-61%	3%	19%	-6%	-6%
CCCc1ccc(Oc2cc(Cl)nc(N)n2)cc1	82%	0%	-4%	-1%	16%
Nc1ccc2c(c1)C(=O)N(c1ccc3ccccc3c1)C2=O	11µM*	nt	nt	nt	nt
Cc1ccc(S(=O)(=O)NC2c3cccc4cccc(c34)C2Sc2ncccn2)cc1 (centres undefined)	-52%	14µM*	-4%	2%	?
CCN(C(=O)c1cccnc1)c1ccccc1	68%	-4%	7%	28%	13%
Clc1cccc(Cl)c1CSc1cc2c(nn1)-c1ccccc1CC2	30%	-1%	-10%	-4%	-5%
CC1Cc2ccccc2N1S(=O)(=O)c1nnc(NC(=O)c2ccccc2Br)s1 (centres undefined)	nt	nt	nt	-4%	10µM*
O=C(COC(=O)Cc1ccc(F)cc1)NCc1ccco1	-2%	4%	-6%	4%	-3%
COc1ccc(CCNC(=O)c2cccc(NC(=O)CC3SC(N4CCCCC4)=NC3=O)c2)cc1OC (centres undefined)	-11%	2%	10%	19%	14%
COc1cc(NC(=O)Cn2ncc(Cl)c(Cl)c2=O)c(C)cc1[N+](=O)[O-]	-89%	-1%	-27%	0%[0.307 µM]	1%[0.307 µM]
CC1=NN(C(=O)c2ccccc2C)C(O)(c2ccc(Cl)cc2)C1 (centres undefined)	-33%	5%	3%	-5%	-77%
O=[N+]([O-])c1ccc(OC/C=C2\Oc3ccc([N+](=O)[O-])cc3C2N2CCOCC2)cc1 (centres undefined)	-20%	23%	13%	-24%	?
Cc1ccc(S(=O)(=O)Nc2cc(C)cc(CCNC=O)c2C)cc1	-16%	nt	6%	14%	-2%
Cc1ccc(-c2cc3onc(-c4ccccc4)c3c(=O)n2C)cc1	?	1%	-2%	3%	?
Cn1cc(Br)c(C(=O)N2CCc3ccccc32)n1	?	1%	1%	-2%	0%
SMILES	BRCA1 expr up	Mito fusion yeast	GLP-1R agonist	HEK293 tox	GLP1R inv ag
CCOC(=O)CCC(=O)NNC(=O)c1ccc(NC(=O)c2ccccc2)cc1	-4%	-4%	0%	-3%	-4%
O=C1OCCN1C(=O)[C@H]1[C@H](c2ccc([N+](=O)[O-])cc2)C(c2ccccc2)=NN1c1ccc(Br)cc1	-6%	nt	-2%	-25%	3.5µM*
Cc1ccc(-c2cc3ccccc3nc2N2CCOCC2)cc1	0%	2%	1%	7%	?
Cc1ccc2nc(-c3cccnc3)oc2c1	3.2µM*!	2%	-7%	0%	11%
COc1ccc(C(=O)/C(=C/c2cccs2)c2nc3ccccc3o2)cc1	42%	8%	-1%	5%	11µM*
COc1ccc2c(c1)CCc1c-2n[nH]c1C(=O)NCCC(C)C	?	14%	-3%	-2%	7.9µM*
COc1ccc(/C=N/Nc2ncc(Br)cn2)c(OC)c1	10µM*	-3%	2%	11%	34%
COc1cc(OC)cc(C(=O)NCC(=O)N2CCN(Cc3ccccc3)CC2)c1	-4%	nt	-3%	-20%	-3%
Cc1sc2nc(C3CC3)nc(SCC(=O)N3CCc4ccccc4C3)c2c1C	-21%	13µM*	1%	-9%	?
CC(C)(C)c1cc(C(=O)NNc2ccc(OC(F)(F)F)cc2)n(Cc2ccccc2)n1	-49%	5%	4%	6%	2.2µM*
CCSc1nn2c(=O)c3ccccc3nc2s1	2.5µM*	2%	-13%	-7%	-7%
CCOC(=O)N1CCC(N(CCN(C)C)C(=S)Nc2cccc(Cl)c2)CC1	-20%	11%	-1%	-5%	11µM*
CC1(C(=O)NCc2ccccc2)Cc2c(-c3ccc(C(N)=O)cc3)ccnc2O1 (centres undefined)	-47%	nt	20%	?	6.3µM*
COc1cc2c(cc1OC)C(COc1ccc3c(C)cc(=O)oc3c1)N(C(=O)C(C)C)CC2 (centres undefined)	nt	nt	nt	-3%	12%
Cc1ccccc1Nc1cc(C)c2c(O)cccc2n1	15%	7%	-2%	9%	-16%
CCC(CC)NCc1ccc2c(c1)c1ccccc1n2CC	-74%	-12%	-5%	?	4.5µM*
NC(=O)c1nn(-c2ccc(Oc3ccccc3)cc2)c(=O)cc1O	2%	5%	1%	3%	3%
COc1ccc(NC(=O)c2ccc(=O)oc2)cc1	26%	-4%	4%	3%	-27%
COc1ccc(C(=O)COC(=O)c2cccnc2Cl)c(OC)c1	23%	3%	24%	5%	18%
CC(=O)Nc1cncc(-c2cccc(C(=O)N3CCOCC3)c2)n1	6%	nt	-3%	8%	1%
C=CCn1cccc(C(=O)Nc2ccc(C)c(C)c2)c1=O	3.2µM*	22%	19%	-1%	-21%
Cn1cc(CCNC(=O)c2ccc3nc(Cc4ccccc4F)oc3c2)cn1	2.5µM*	6%	8%	-9%	?
COc1cccc(NC(=O)CN(C)C(=O)c2ccc(-c3ccccc3Cl)o2)c1	-7%	-1%	7%	-6%	8.9µM*
